PubChem BioAssay AID1159580 (chemical genetic matrix, 2015)
Where “and” joins values, the source holds several entries; their conditions need not be identical. Equal values may be shown once. Hit rate of the full screen: of about 5,500 compounds, about 2,000 (36%) were called active. Not shown: some 18% with an inconclusive outcome. Cut-off read from the data, not from the text of the source: active = normalized growth mostly below about 0.91 (no sharp cut-off); inconclusive = no clear call, values can overlap the other calls; inactive = mostly above about 0.92. The list shows a part of the results.

Assay: chemical genetic growth profiling, strain panel (AID 1159580);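 note: tested at 20 µM; growth read once vehicle control cultures reached saturation at 30 °C; 1 = growth at the plate median or of vehicle wells; lower values mean less growth of the strain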
Details: growth OD

Measured: normalized growth

CC(C)(C)NCC(O)c1ccc(O)c(CO)c1 (stereo not given)
inactive: S. cerevisiae deletion strains, locus YJR075W, strain HOC1, hits give low values 0.997 and 1.01 | S. cerevisiae deletion strains, locus YKL009W, strain mrt4, hits give low values 1.02 | S. cerevisiae deletion strains, locus YKL068W, hits give low values 1.01 | S. cerevisiae deletion strains, locus YKL085W, strain MDH1 (second series), hits give low values 1.03 | S. cerevisiae deletion strains, locus YKL085W, strain MDH1, hits give low values 1.03 | S. cerevisiae deletion strains, locus YKL160W, strain elf1, hits give low values 1.02 | S. cerevisiae deletion strains, locus YKL190W, strain CNB1, hits give low values 1.02 | S. cerevisiae deletion strains, locus YKR001C, strain vps1, hits give low values 1.01 | S. cerevisiae deletion strains, locus YKR026C, strain gcn3, hits give low values 0.999 | S. cerevisiae deletion strains, locus YKR091W, strain srl3, hits give low values 1 | S. cerevisiae deletion strains, locus YLL001W, strain dnm1, hits give low values 1.02 | S. cerevisiae deletion strains, locus YLL026W, hits give low values 1 | S. cerevisiae deletion strains, locus YLL041C, strain sdh2, hits give low values 1.02 | S. cerevisiae deletion strains, locus YLR027C, strain aat2, hits give low values 1.01 | S. cerevisiae deletion strains, locus YLR039C, strain RIC1, hits give low values 1.06 | S. cerevisiae deletion strains, locus YLR058C, strain SHM2, hits give low values 1.01 | S. cerevisiae deletion strains, locus YLR102C, strain apc9, hits give low values 1.01 | S. cerevisiae deletion strains, locus YLR113W, strain HOG1, hits give low values 1.01 | S. cerevisiae deletion strains, locus YLR221C, strain rsa3, hits give low values 1.01 | S. cerevisiae deletion strains, locus YLR258W, strain gsy2, hits give low values 1.02 | S. cerevisiae deletion strains, locus YLR262C, strain YPT6 (second series), hits give low values 1 | S. cerevisiae deletion strains, locus YLR262C, strain YPT6, hits give low values 1.04 | S. cerevisiae deletion strains, locus YLR268W, strain sec22, hits give low values 1.02 | S. cerevisiae deletion strains, locus YLR320W, strain mms22, hits give low values 1.02 | S. cerevisiae deletion strains, locus YLR330W, strain CHS5, hits give low values 1.01 | S. cerevisiae deletion strains, locus YLR342W, strain FKS1 (second series), hits give low values 1.04 | S. cerevisiae deletion strains, locus YLR342W, strain FKS1, hits give low values 1.01 | S. cerevisiae deletion strains, locus YLR357W, strain rsc2, hits give low values 1.04 | S. cerevisiae deletion strains, locus YLR370C, strain arc18, hits give low values 1.01 | S. cerevisiae deletion strains, locus YLR371W, strain rom2, hits give low values 1 | S. cerevisiae deletion strains, locus YLR384C, strain iki3, hits give low values 1.02 | S. cerevisiae deletion strains, locus YLR418C, strain cdc73, hits give low values 1.05 | S. cerevisiae deletion strains, locus YML016C, strain PPZ1, hits give low values 1.01 | S. cerevisiae deletion strains, locus YML032C, strain rad52, hits give low values 1.01 | S. cerevisiae deletion strains, locus YML120C, strain ndi1, hits give low values 1 | S. cerevisiae deletion strains, locus YML124C, strain tub3, hits give low values 1.01 | S. cerevisiae deletion strains, locus YMR058W, strain fet3, hits give low values 1 | S. cerevisiae deletion strains, locus YMR078C, strain ctf18, hits give low values 1.02 | S. cerevisiae deletion strains, locus YMR125W, strain sto1, hits give low values 1.03 | S. cerevisiae deletion strains, locus YMR129W, hits give low values 1.01 | S. cerevisiae deletion strains, locus YMR205C, strain PFK2, hits give low values 1.02 | S. cerevisiae deletion strains, locus YMR223W, strain ubp8, hits give low values 1.06 | S. cerevisiae deletion strains, locus YMR231W, strain pep5, hits give low values 1.01 | S. cerevisiae deletion strains, locus YMR263W, strain SAP30, hits give low values 1.02 and 1 | S. cerevisiae deletion strains, locus YMR307W, strain GAS1, hits give low values 1.11 and 0.997 and 0.979 | S. cerevisiae deletion strains, locus YNL067W, strain RPL9B, hits give low values 1.01 | S. cerevisiae deletion strains, locus YNL071W, strain lat1, hits give low values 1 | S. cerevisiae deletion strains, locus YNL128W, strain TEP1, hits give low values 1.02 | S. cerevisiae deletion strains, locus YNL175C, strain NOP13, hits give low values 1 and 1.03 | S. cerevisiae deletion strains, locus YNL183C, strain NPR1, hits give low values 0.974 | S. cerevisiae deletion strains, locus YNL197C, strain WHI3, hits give low values 1 and 1.01 | S. cerevisiae deletion strains, locus YNL209W, strain ssb2, hits give low values 1.02 | S. cerevisiae deletion strains, locus YNL224C, strain SQS1, hits give low values 0.996 and 1 | S. cerevisiae deletion strains, locus YNL233W, strain BNI4, hits give low values 0.99 | S. cerevisiae deletion strains, locus YNL248C, strain rpa49, hits give low values 1.03 | S. cerevisiae deletion strains, locus YNL250W, strain rad50, hits give low values 1.02 | S. cerevisiae deletion strains, locus YNL271C, strain bni1, hits give low values 1.02 | S. cerevisiae deletion strains, locus YNL298W, strain CLA4, hits give low values 1.02 | S. cerevisiae deletion strains, locus YNL307C, strain MCK1, hits give low values 1.02 | S. cerevisiae deletion strains, locus YNL322C, strain KRE1 (second series), hits give low values 1.01 | S. cerevisiae deletion strains, locus YNL322C, strain KRE1, hits give low values 1.01 and 1.03 | S. cerevisiae deletion strains, locus YNR049C, strain mso1, hits give low values 1.01 | S. cerevisiae deletion strains, locus YNR052C, strain pop2, hits give low values 1.02 | S. cerevisiae deletion strains, locus YOL006C, strain TOP1, hits give low values 1.05 | S. cerevisiae deletion strains, locus YOL012C, strain htz1 1.03 | S. cerevisiae deletion strains, locus YOL147C, strain pex11, hits give low values 1.02 | S. cerevisiae deletion strains, locus YOR001W, strain rrp6, hits give low values 1.01 | S. cerevisiae deletion strains, locus YOR061W, strain CKA2, hits give low values 1.01 | S. cerevisiae deletion strains, locus YOR069W, strain VPS5, hits give low values 1.01 | S. cerevisiae deletion strains, locus YOR070C, strain gyp1, hits give low values 1.02 | S. cerevisiae deletion strains, locus YOR080W, strain dia2, hits give low values 1.03 | S. cerevisiae deletion strains, locus YOR083W, strain WHI5 (second series), hits give low values 1.01 | S. cerevisiae deletion strains, locus YOR083W, strain WHI5, hits give low values 0.966 | S. cerevisiae deletion strains, locus YOR106W, strain vam3, hits give low values 1.01 | S. cerevisiae deletion strains, locus YOR136W, strain idh2, hits give low values 1.02 | S. cerevisiae deletion strains, locus YOR144C, strain elg1, hits give low values 1.02 | S. cerevisiae deletion strains, locus YOR184W, strain ser1, hits give low values 1.02 | S. cerevisiae deletion strains, locus YOR231W, strain MKK1, hits give low values 1.02 | S. cerevisiae deletion strains, locus YOR265W, strain rbl2, hits give low values 1.01 | S. cerevisiae deletion strains, locus YOR270C, strain vph1, hits give low values 1.02 | S. cerevisiae deletion strains, locus YOR290C, strain snf2, hits give low values 1.03 | S. cerevisiae deletion strains, locus YOR316C, strain cot1, hits give low values 1.01 | S. cerevisiae deletion strains, locus YPL051W, strain arl3, hits give low values 1.01 | S. cerevisiae deletion strains, locus YPL055C, strain LGE1, hits give low values 1.01 | S. cerevisiae deletion strains, locus YPL078C, strain atp4, hits give low values 1 | S. cerevisiae deletion strains, locus YPL106C, strain sse1, hits give low values 1.04 | S. cerevisiae deletion strains, locus YPL240C, strain hsp82, hits give low values 1.02 | S. cerevisiae deletion strains, locus YPL241C, strain CIN2, hits give low values 1.01 | S. cerevisiae deletion strains, locus YPL256C, strain CLN2, hits give low values 1.04 | S. cerevisiae deletion strains, locus YPR119W, strain clb2, hits give low values 1.01 | S. cerevisiae deletion strains, locus YPR141C, strain kar3, hits give low values 1.01 | S. cerevisiae deletion strains, locus YPR163C, strain tif3, hits give low values 1.02 | S. cerevisiae deletion strains, locus YPR167C, strain met16, hits give low values 1.02 | S. cerevisiae deletion strains, strain wtn01, hits give low values 1.04 | S. cerevisiae strains, strain wild type, hits give low values 1.01
